# Paper PMC12820563, “FoxP3 forms a head-to-head dimer in vivo and stabilizes its multimerization on adjacent microsatellites”
# Whole data set: some 16,000 sequences, median “rpm ratio (pull-down/input)” near 0.94, cut for the highest 2% near 1.7. Shown is part of a subset that was picked to be rich in the highest values.
# Molecular target: T1, MBP-FoxP1dN (Mus musculus, UniProt P58462 326-579)
# T1 sequence: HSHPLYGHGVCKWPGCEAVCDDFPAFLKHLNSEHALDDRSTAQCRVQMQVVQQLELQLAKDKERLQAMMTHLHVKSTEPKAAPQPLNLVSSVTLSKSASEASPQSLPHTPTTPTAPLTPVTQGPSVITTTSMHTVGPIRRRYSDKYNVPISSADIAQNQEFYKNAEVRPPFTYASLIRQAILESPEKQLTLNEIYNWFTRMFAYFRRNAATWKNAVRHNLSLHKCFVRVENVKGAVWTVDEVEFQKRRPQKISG
# Test: PD-seq (MBP pull-down with sequencing); 20 mM Tris-HCl pH 7.5, 100 mM NaCl, 1.5 mM MgCl2, 0.4 uM protein, 0.1 uM dsDNA library, 30 min, room temperature, amylose pull-down; high values mean tight binding
# Details: protein: recombinant; tags: His6-MBP; chain copies: 2; dsDNA, one strand shown
# How it was run: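 Mouse FoxP3 or FoxP1 fragment lacking the N-terminus, His6-MBP-tagged and expressed in E. coli, was incubated at 0.4 µM with 0.1 µM Klenow-filled degenerate double-stranded DNA library for 30 min at room temperature in Tris pH 7.5 buffer with NaCl and MgCl2. Complexes captured on amylose resin were washed three times and their DNA sequenced on Illumina. Binding is reads-per-million enrichment of pull-down over input, replicates pooled.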
row,Sequence,binding signal
1,GATGATTGTTCTCCCAGCTGATGAATTTCTGTTTTCGAGTAAACAAATTTTCCTAATCTTTCTGTTCAAGCGCCATCTAC,2.32 RPM ratio (pull-down/input)
2,GATGATTGTTCTCCCAGCTGATGAATTAATATTTTCGAGTAAACAAATTTTCCTAATCTTTCTGTTCAAGCGCCATCTAC,1.78 RPM ratio (pull-down/input)
3,GATGATTGTTCTCCCAGCTGATGAATTTTCTGTGTCGAGTAAACAAATTTTCCTAATCTTTCTGTTCAAGCGCCATCTAC,0.968 RPM ratio (pull-down/input)
4,GATGATTGTTCTCCCAGCTGATGAATTACTATTTTCGAGTAAACAAATTTTCCTAATCTTTCTGTTCAAGCGCCATCTAC,2.29 RPM ratio (pull-down/input)
5,GATGATTGTTCTCCCAGCTGATGAATTCACGGGTTCGAGTAAACAAATTTTCCTAATCTTTCTGTTCAAGCGCCATCTAC,0.766 RPM ratio (pull-down/input)
6,GATGATTGTTCTCCCAGCTGATGAATTGTGTAAATCGAGTAAACAAATTTTCCTAATCTTTCTGTTCAAGCGCCATCTAC,1.59 RPM ratio (pull-down/input)
7,GATGATTGTTCTCCCAGCTGATGAATTGTTCCTGTCGAGTAAACAAATTTTCCTAATCTTTCTGTTCAAGCGCCATCTAC,0.999 RPM ratio (pull-down/input)
8,GATGATTGTTCTCCCAGCTGATGAATTAAGAGAATCGAGTAAACAAATTTTCCTAATCTTTCTGTTCAAGCGCCATCTAC,0.949 RPM ratio (pull-down/input)
9,GATGATTGTTCTCCCAGCTGATGAATTGACTAGTTCGAGTAAACAAATTTTCCTAATCTTTCTGTTCAAGCGCCATCTAC,1.08 RPM ratio (pull-down/input)
10,GATGATTGTTCTCCCAGCTGATGAATTCCGGGATTCGAGTAAACAAATTTTCCTAATCTTTCTGTTCAAGCGCCATCTAC,0.754 RPM ratio (pull-down/input)
11,GATGATTGTTCTCCCAGCTGATGAATTGGTTGTTTCGAGTAAACAAATTTTCCTAATCTTTCTGTTCAAGCGCCATCTAC,1.45 RPM ratio (pull-down/input)
12,GATGATTGTTCTCCCAGCTGATGAATTTTGCTTTTCGAGTAAACAAATTTTCCTAATCTTTCTGTTCAAGCGCCATCTAC,1.49 RPM ratio (pull-down/input)
13,GATGATTGTTCTCCCAGCTGATGAATTTACCAAATCGAGTAAACAAATTTTCCTAATCTTTCTGTTCAAGCGCCATCTAC,1.65 RPM ratio (pull-down/input)
14,GATGATTGTTCTCCCAGCTGATGAATTCTCAGGGTCGAGTAAACAAATTTTCCTAATCTTTCTGTTCAAGCGCCATCTAC,0.745 RPM ratio (pull-down/input)
15,GATGATTGTTCTCCCAGCTGATGAATTGCGGCTATCGAGTAAACAAATTTTCCTAATCTTTCTGTTCAAGCGCCATCTAC,1.02 RPM ratio (pull-down/input)
16,GATGATTGTTCTCCCAGCTGATGAATTGTTGTATTCGAGTAAACAAATTTTCCTAATCTTTCTGTTCAAGCGCCATCTAC,2.21 RPM ratio (pull-down/input)

row,Sequence,binding signal
1,GATGATTGTTCTCCCAGCTGATGAATTCTCCTTGTCGAGTAAACAAATTTTCCTAATCTTTCTGTTCAAGCGCCATCTAC,0.774 RPM ratio (pull-down/input)
2,GATGATTGTTCTCCCAGCTGATGAATTGTATTTATCGAGTAAACAAATTTTCCTAATCTTTCTGTTCAAGCGCCATCTAC,2.72 RPM ratio (pull-down/input)
3,GATGATTGTTCTCCCAGCTGATGAATTGGCTATGTCGAGTAAACAAATTTTCCTAATCTTTCTGTTCAAGCGCCATCTAC,0.854 RPM ratio (pull-down/input)
4,GATGATTGTTCTCCCAGCTGATGAATTGTTCGTTTCGAGTAAACAAATTTTCCTAATCTTTCTGTTCAAGCGCCATCTAC,1.15 RPM ratio (pull-down/input)
5,GATGATTGTTCTCCCAGCTGATGAATTGTCTTATTCGAGTAAACAAATTTTCCTAATCTTTCTGTTCAAGCGCCATCTAC,1.18 RPM ratio (pull-down/input)
6,GATGATTGTTCTCCCAGCTGATGAATTATATTTTTCGAGTAAACAAATTTTCCTAATCTTTCTGTTCAAGCGCCATCTAC,1.61 RPM ratio (pull-down/input)
7,GATGATTGTTCTCCCAGCTGATGAATTGTTCGAGTCGAGTAAACAAATTTTCCTAATCTTTCTGTTCAAGCGCCATCTAC,1.05 RPM ratio (pull-down/input)
8,GATGATTGTTCTCCCAGCTGATGAATTCGGACCCTCGAGTAAACAAATTTTCCTAATCTTTCTGTTCAAGCGCCATCTAC,0.79 RPM ratio (pull-down/input)
9,GATGATTGTTCTCCCAGCTGATGAATTTCTTTTGTCGAGTAAACAAATTTTCCTAATCTTTCTGTTCAAGCGCCATCTAC,0.952 RPM ratio (pull-down/input)
10,GATGATTGTTCTCCCAGCTGATGAATTGTTGATGTCGAGTAAACAAATTTTCCTAATCTTTCTGTTCAAGCGCCATCTAC,2.27 RPM ratio (pull-down/input)
11,GATGATTGTTCTCCCAGCTGATGAATTACCCGGTTCGAGTAAACAAATTTTCCTAATCTTTCTGTTCAAGCGCCATCTAC,0.848 RPM ratio (pull-down/input)
12,GATGATTGTTCTCCCAGCTGATGAATTGGTCGCGTCGAGTAAACAAATTTTCCTAATCTTTCTGTTCAAGCGCCATCTAC,1.03 RPM ratio (pull-down/input)
13,GATGATTGTTCTCCCAGCTGATGAATTGTTTCTGTCGAGTAAACAAATTTTCCTAATCTTTCTGTTCAAGCGCCATCTAC,1.25 RPM ratio (pull-down/input)
14,GATGATTGTTCTCCCAGCTGATGAATTGCTGCTGTCGAGTAAACAAATTTTCCTAATCTTTCTGTTCAAGCGCCATCTAC,1.29 RPM ratio (pull-down/input)
15,GATGATTGTTCTCCCAGCTGATGAATTGACCATGTCGAGTAAACAAATTTTCCTAATCTTTCTGTTCAAGCGCCATCTAC,0.875 RPM ratio (pull-down/input)
16,GATGATTGTTCTCCCAGCTGATGAATTAGGCGCGTCGAGTAAACAAATTTTCCTAATCTTTCTGTTCAAGCGCCATCTAC,1.03 RPM ratio (pull-down/input)
